# Source: PubChem BioAssay
# The list is not random: actives were taken first. Their share in the collection is about 14%.
# USP17 inh – blocks human USP17 ubiquitin-rhodamine cleavage; A8MUK1; purified USP17, Ub-rhodamine cleavage fluorescence, 3 h; inhibition, % at 50 µM; actives 6.5% (n = 47,000); AID 1645855
# USP28 block – blocks human USP28 ubiquitin-rhodamine cleavage; Q96RU2; purified USP28, Ub-rhodamine cleavage fluorescence, 30 min; inhibition, % at 25 µM; actives 3% (n = 47,000)
# USP8 block – inhibitors of human USP8 deubiquitinase. P40818. purified USP8, Ub-rhodamine cleavage fluorescence, 30 min. inhibition, % at 20 µM. actives 4.2% (n = 47,000)
# USP30 inh – inhibitors of human USP30 deubiquitinase; Q70CQ3; purified USP30, Ub-rhodamine cleavage fluorescence; inhibition, % at 25 µM; actives 5.3% (n = 47,000); AID 1645860
# Starred values were filed as active, the others as inactive; i = inactive; nt = no result given. No stated cut-off is given here; in the data, active means inhibition above about 30%; inactive means the rest.
SMILES,USP17 inh,USP28 block,USP8 block,USP30 inh
Fc1ccc(N/C=C/c2ncc(C(F)(F)F)cc2Cl)cc1,20,-10,72*,-79
Cc1ccc(-c2ncc(C(=O)NC(C)c3ccccn3)c(-c3ccncc3)n2)cc1 (stereo not given),-42,-37,6,-141
CN1[C@@H](CCC(=O)N2CCN(c3ccccn3)CC2)CNC(=O)[C@@H]2[C@H]1CCN2C1CCOCC1,-33,36*,69*,44*
COc1ccc(Cc2nc3c4cnn(C)c4ncn3n2)cc1,2,-6,1,1
COCCn1c(C)cc(C(=O)CSc2ccc(Cl)cc2)c1C,20,30*,16,-13
Cc1ccc(N2CC(c3nc4ccccc4n3CCOc3cccc(C)c3)CC2=O)cc1 (stereo not given),48*,16,95*,47*
CCN1CCC2(CN(CC(C)C)CC23CCN(C(=O)Cc2ccccc2)CC3)C1=O (stereo not given),-52,-9,-183,-4
CN(C(=O)c1cccs1)c1nc2c(s1)CCc1occc1-2,37*,-21,6,-5
CCN1CCN(c2ccc(C(=O)OC)cc2NC(=O)c2sc3cc(Cl)ccc3c2Cl)CC1,12,13,20,48*
Cc1cc2cc(CNC(=O)c3ccccc3[N+](=O)[O-])ccc2[nH]1,39*,8,-59,1
Cc1nc2nc[nH]n2c(=O)c1CCC(=O)Nc1ccc(C(C)C)cc1,12,7,19,18
CC(=O)Nc1ccc(NC(=O)Cc2csc(COc3ccc(C)cc3)n2)cc1,52*,nt,5,nt
Cc1cccc(NC(=O)Nc2ccc(C)n(CC(=O)Nc3ccccc3)c2=O)c1,61*,40*,21,41*
CCOc1ccc(S(=O)(=O)Nc2ccc[nH]c2=O)cc1,87*,16,9,-1
O=C(Nc1ccc(F)cc1)c1noc2c1CCc1sccc1-2,36*,6,-1,3
Nc1cc(C2CCN(S(=O)(=O)c3cccc(F)c3)CC2)no1,3,-3,4,3
c1ccc(CNc2nn3c(-c4cccnc4)cnc3s2)cc1,32*,10,-1,40*
CCn1c(COc2ccc3c(c2)OCO3)nnc1SCc1ccc([N+](=O)[O-])cc1,-1,16,-117,16
CCC(=O)Nc1ccc(-c2nc(Cn3cc(C)cn3)c(C)o2)cc1,-7,55*,-4,-29
CC(=O)c1ccc(NC(=O)CCn2c(=O)c3cccn3c3ccccc32)cc1,43*,-1,29,-245
CCN1CCn2c(nc3cc(C(=O)NC4CCCCCC4)ccc32)C1=O,-39,-17,5,0
Cn1ccnc1CN1C[C@@H](NC(=O)C2CCC2)[C@H]2COC[C@H]21,-5,0,-42,-14
Cc1ccc(N2CC(c3nnc(NC(=O)CCc4ccccc4)s3)CC2=O)cc1 (stereo not given),18,15,56*,29
Cc1ccc2nc(N3CCN(C(=O)Cc4ccccc4)CC3)sc2c1,2,-8,-6,-4
O=C(Oc1ccc(-c2nccc(-c3cccs3)n2)cc1)c1ccco1,49*,21,36*,25
SMILES,USP17 inh,USP28 block,USP8 block,USP30 inh
Cc1nc2ccc(C(=O)N3CCCC3c3nc(C)c4c(n3)N(CC(C)C)C(=O)C4)cc2s1 (stereo not given),42*,0,89*,-11
CCCC(=O)N1CCC2(CC1)Nc1ccccc1NC2=O,70*,7,87*,-13
O=C1N[C@@H]2CCN(C(=O)CN3CCCC3=O)C[C@@H]2C/C=C/CCOc2ccccc21,-3,1,-6,-5
COc1ccc(-c2nc3cccnc3n2C2CCN(C(=O)c3ccncc3)C2)cc1 (stereo not given),-20,-18,-23,-95
CCOC(=O)c1noc2ncnc(Nc3ccc4c(c3)OCO4)c12,28,5,69*,-18
CNC(=O)NC(=O)CSc1nnc(-c2ccc(Cl)cc2)o1,33*,0,2,7
CS(=O)(=O)c1cccc(N2CCN(CC3CC3)C2=O)c1,10,33*,2,15
COc1ccc2c(C)c(CCC(=O)N3CC[C@@]4(O)CCCC[C@H]4C3)c(=O)oc2c1C,-14,-12,-9,2
COc1ccc(-n2nnc(C(=O)N3CCC4(CC3)OCCO4)n2)cc1,12,5,13,9
Cc1ccc(N2CCN(c3ccc(C)cc3)C2c2c(F)cccc2Cl)cc1,6,3,16,2
Cc1cc(C)n(-c2cc(C(=O)N3CCN(C(=O)c4ccccc4F)CC3)ccc2F)n1,3,6,-25,14
CN1CCc2c(sc(NC(=O)CSc3ccc(F)cc3)c2C(N)=O)C1,nt,-8,-158,-10
CC(C)Cc1nc2sc3c(SCC(=O)Nc4ccccc4)ncnc3c2c2c1COC(C)(C)C2,-9,0,-2,9
Cc1ccc(-c2nc3ccccc3c3nnc(SCC(=O)NC4CC4)n23)cc1,-5,-8,0,-9
CCc1nc(SCC(=O)Nc2ccccc2Cl)c2oc3ccccc3c2n1,58*,-6,5,-2
CC1(C)c2[nH]c3ccccc3c2C[C@@H]2C(=O)N(C3CCCC3)CC(=O)N21,-1,-1,2,4
CSc1ccc(-c2cc3n(c(=N)c2C#N)CCc2cc4c(cc2-3)OCO4)cc1,-37,-42,-9,-188
CCOc1ccc2ncc(S(=O)(=O)c3ccccc3)c(N3CCCCCC3)c2c1,nt,13,20,22
O=C(CSc1nc2cc(C(F)(F)F)ccc2s1)NCC(=O)c1ccccc1,91*,5,32*,0
Cc1cc(C)c(NC(=O)c2ccc(NS(=O)(=O)c3ccccc3)cc2)c(C)c1,6,12,23,27
COc1ccccc1OCCCn1c(CN(C)C(=O)c2ccco2)nc2ccccc21,-10,1,-7,-1
CCOC(=O)N1CCN(c2cc(C(C)C)nc3nc(-c4cccnc4)nn23)CC1,25,-1,1,33*
CC1=C(C(=O)Nc2c(C)cc(C)cc2C)C2(CCC(C)CC2)OC1=O (stereo not given),34*,-8,-10,-14
O=C(Nc1ccccc1)c1cc(-c2ccncc2)n[nH]1,-5,24,2,24
Fc1cccc(Cn2cc(-c3noc(-c4cccnc4)n3)nn2)c1,63*,-3,21,-5
COc1ncccc1CN(C)C(=O)NC1CCCCC1,1,6,23,13
COc1ccc(NC(=O)c2cccnc2N2CCN(C(=O)OC(C)(C)C)CC2)cc1,8,11,-25,26
CC1NC(=O)C(CC(N)=O)NC(=O)C(C(C)O)NC(=O)C(C(C)C)NC(=O)C(C(C)C)NC(=O)C(NC(=O)CC(O)CCCCCCCCCCCCN=C(N)N)C(C)OC1=O (stereo not given),70*,84*,-3,90*
